The text below walks through data of PubChem BioAssay.

The test system of test [1] is Plasmodium falciparum Sir2 (PF13_0152, Sir2A). The experiment in a line: Plasmodium falciparum Sir2A binding compounds – biochemical, small-molecule microarray, 635 nm fluorescence, primary screen (AID 1098).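 Further: score merges spot fluorescence intensity with its signal-to-noise ratio.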 The following applies: fluorescence 635 nm, higher = more signal.
Test [2] in a line: probe aDKK1 binding to arrayed compounds – biochemical, biotinylated probe, 635/667 nm fluorescence, primary screen (AID 1099).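 Further: score merges 667nm spot fluorescence with signal to noise across triplicate slides; reference of the scale not given here.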 The following applies: small-molecule microarray, higher = more signal.
A short description of test [3]: probe aCHRDL2 binding to arrayed compounds – biochemical, biotinylated probe, 635/667 nm fluorescence, primary screen (AID 1100). The following applies: small-molecule microarray, higher = more signal.
The nature of test [4]: change in splice reporter luminescence, either direction, cell-based, HEK293, spliceosome inhibition project, primary screen (AID 1101).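 Further: HEK293 cells carrying a splicing-competent luciferase reporter gene; test concentration not given here.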 The following applies: HEK293 splicing luciferase reporter, 24 h, higher = more signal, called active from +8 up or from −8 down. A general note: Reporter assays use an easily measured gene product as a stand-in for the process of interest.

Test [5] concerns the target Fibroblast growth factor 10 (Homo sapiens) (UniProt O15520). The test can be described thus: compounds binding fibroblast growth factor 10 – biochemical, small-molecule microarray, 635 nm fluorescence, primary screen (AID 1102). The following applies: FGF10 binding, fluorescence 635 nm, higher = more signal.
Test [6] has as its system glycogen synthase kinase-3 (GSK3A per assay name; protocol says GSK3B). The test can be described thus: compounds binding glycogen synthase kinase-3 – biochemical, small-molecule microarray, 635 nm fluorescence, GSK3A, primary screen (AID 1103). Further: the record names both GSK3A and GSK3B. The following applies: fluorescence 635 nm, higher = more signal.
Test [7] addresses Epidermal growth factor receptor (Homo sapiens) (UniProt P00533). The experiment in a line: compounds binding epidermal growth factor receptor – biochemical, small-molecule microarray, 635 nm fluorescence, primary screen (AID 1104).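 Further: score merges 667 nm emission intensity with spot signal to noise over triplicate slides.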 The following applies: EGFR binding, higher = more signal.
In test [8] the target is Follistatin-related protein 3 (Homo sapiens) (UniProt O95633). The experiment in a line: compounds binding follistatin-related protein 3 – biochemical, small-molecule microarray, 635 nm fluorescence, primary screen (AID 1105).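 Further: score merges emission near 667 nm and signal to noise per printed spot across three slides.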 The following applies: FSTL3 binding, higher = more signal.
Test [9] addresses Dickkopf-related protein 1 (Homo sapiens) (UniProt O94907). The test can be described thus: small molecules binding DKK1 protein – biochemical, small-molecule microarray, 635 nm fluorescence scan, primary screen (AID 1106).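 Further: score merges emission near 667 nm with signal to noise over three replicate slides.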 The following applies: higher = more signal.
The test system of test [10] is Inhibin beta A chain (activin A). The experiment in a line: small molecules binding activin A – biochemical, small-molecule microarray, 635 nm fluorescence scan, primary screen (AID 1107).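 Further: mouse activin A protein probed at 4.33 µg/mL on printed slides; score merges bound-protein fluorescence near 667 nm with spot signal-to-noise.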 The following applies: INHBA, higher = more signal.

Active and inactive are the calls of the source.

Follistatin-related protein 3 (Homo sapiens), sequence (O95633 whole entry, looked up): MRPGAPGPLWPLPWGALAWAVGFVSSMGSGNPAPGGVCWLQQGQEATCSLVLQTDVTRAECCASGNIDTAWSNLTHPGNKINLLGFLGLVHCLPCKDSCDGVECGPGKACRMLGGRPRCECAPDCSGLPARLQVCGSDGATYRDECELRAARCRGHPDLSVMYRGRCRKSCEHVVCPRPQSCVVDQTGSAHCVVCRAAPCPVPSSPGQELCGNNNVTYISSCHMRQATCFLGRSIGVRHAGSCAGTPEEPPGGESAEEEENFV
Epidermal growth factor receptor (Homo sapiens), sequence (P00533 whole entry, looked up): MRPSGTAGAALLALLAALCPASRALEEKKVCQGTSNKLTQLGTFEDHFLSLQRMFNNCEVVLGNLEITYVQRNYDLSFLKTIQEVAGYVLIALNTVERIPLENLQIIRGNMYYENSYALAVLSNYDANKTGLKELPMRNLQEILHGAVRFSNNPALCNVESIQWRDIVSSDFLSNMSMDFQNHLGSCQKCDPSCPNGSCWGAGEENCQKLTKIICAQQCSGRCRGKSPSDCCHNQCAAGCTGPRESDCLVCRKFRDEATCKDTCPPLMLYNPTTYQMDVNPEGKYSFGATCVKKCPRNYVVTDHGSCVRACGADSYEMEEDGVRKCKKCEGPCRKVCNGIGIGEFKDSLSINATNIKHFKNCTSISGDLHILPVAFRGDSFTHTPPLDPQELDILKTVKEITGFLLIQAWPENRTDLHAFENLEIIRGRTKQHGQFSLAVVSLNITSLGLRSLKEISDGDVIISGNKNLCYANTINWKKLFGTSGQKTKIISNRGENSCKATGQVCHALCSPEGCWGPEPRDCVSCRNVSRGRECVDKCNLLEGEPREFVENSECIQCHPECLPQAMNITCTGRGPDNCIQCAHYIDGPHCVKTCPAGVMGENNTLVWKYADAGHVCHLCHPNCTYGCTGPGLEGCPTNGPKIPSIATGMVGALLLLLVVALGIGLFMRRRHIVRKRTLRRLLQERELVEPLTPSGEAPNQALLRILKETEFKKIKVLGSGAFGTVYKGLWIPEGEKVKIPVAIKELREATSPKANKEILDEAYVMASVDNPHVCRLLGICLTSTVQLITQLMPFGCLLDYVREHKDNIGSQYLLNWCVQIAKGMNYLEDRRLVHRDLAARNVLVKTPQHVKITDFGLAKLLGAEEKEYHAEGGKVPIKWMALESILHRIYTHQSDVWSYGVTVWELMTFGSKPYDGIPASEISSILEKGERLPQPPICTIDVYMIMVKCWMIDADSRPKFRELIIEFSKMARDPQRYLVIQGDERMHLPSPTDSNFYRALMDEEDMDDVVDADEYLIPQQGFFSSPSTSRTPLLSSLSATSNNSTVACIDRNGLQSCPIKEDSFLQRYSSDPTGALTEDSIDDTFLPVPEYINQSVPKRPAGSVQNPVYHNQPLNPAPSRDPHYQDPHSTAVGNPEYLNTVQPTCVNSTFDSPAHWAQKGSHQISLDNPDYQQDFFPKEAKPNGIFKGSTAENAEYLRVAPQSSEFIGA
Fibroblast growth factor 10 (Homo sapiens), sequence (O15520 whole entry, looked up): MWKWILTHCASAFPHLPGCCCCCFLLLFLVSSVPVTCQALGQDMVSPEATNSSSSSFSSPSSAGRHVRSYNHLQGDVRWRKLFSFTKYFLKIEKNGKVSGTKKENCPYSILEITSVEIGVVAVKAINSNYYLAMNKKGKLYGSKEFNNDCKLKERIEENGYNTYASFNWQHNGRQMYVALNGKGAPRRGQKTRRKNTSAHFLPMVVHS
Dickkopf-related protein 1 (Homo sapiens), sequence (O94907 whole entry, looked up): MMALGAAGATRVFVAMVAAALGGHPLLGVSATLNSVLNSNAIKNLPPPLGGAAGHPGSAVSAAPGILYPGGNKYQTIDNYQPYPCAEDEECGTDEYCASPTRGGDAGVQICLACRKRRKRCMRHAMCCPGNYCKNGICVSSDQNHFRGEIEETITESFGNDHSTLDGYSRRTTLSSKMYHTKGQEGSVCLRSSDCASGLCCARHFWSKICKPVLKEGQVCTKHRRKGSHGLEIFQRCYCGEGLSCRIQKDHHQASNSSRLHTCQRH

Regarding `CN1C(=O)C2C=CC(C(O)C3=C[C@H]4C[C@@H](C3)C4(C)C)N(Nc3ccccc3)C2C1=O` (stereo not given in full), the composite z-score in [1] was 0.46; in [2] it was 0.462; in test [3], 0.63; in [5] it was 0.944; in test [6] it was 0.776; in test [7] it was 0.356. Besides, the composite z-score in [8] came to 1.19; in [9], 0.109; in test [10], 1.42. Also, the z-score in [4] is 0.757 (inactive).
`O=C1O[C@H](c2ccccc2)[C@H](c2ccccc2)N2[C@H]1[C@@H](C(=O)Nc1nc3ccccc3s1)[C@]1(C(=O)Nc3ccc(C#CCCO)cc31)[C@H]2c1ccc(OCCO)cc1`: the composite z-score in test [1] was 1.59; in [2], -0.198; in test [3], -0.144; in test [5], 1.33; in [6], 1.31; in test [7], 0.468. The values for the composite z-score in test [8], in [9] and in test [10] were 1.14, 0.379 and 0.408, respectively. In addition, the z-score in test [4] is -0.0209 (inactive).
For `COCCOC(=O)N1C(=O)[C@@]2(c3cc(C#Cc4ccc(OC)cc4)ccc31)[C@H](C(=O)N1CCCCCCC1)[C@H]1C(=O)O[C@H](c3ccccc3)[C@H](c3ccccc3)N1[C@@H]2c1ccc(OCCO)cc1`, the composite z-score in test [1] is 1.37; in [2] it was 2.34; in test [3] it was 1.45; in test [5], 1.7; in test [6], 1.33; in test [7], 1.13. For the same molecule, the composite z-score in [8] was determined as 1.45; in [9], 1.76; in test [10], 1.58. In addition, in [4], the z-score was -0.16 (inactive).
For the molecule `CCC(CC)C(O)C1C=CC2C(=O)N(C)C(=O)C2N1Nc1ccccc1` (stereo not given), the composite z-score came out at 0.695 in [1]; 0.332 in test [2]; 0.9 in [3]; 0.603 in test [5]; 0.499 in [6]; 0.0611 in [7]. In addition, the composite z-score worked out at 0.698 in [8], 0.371 in test [9] and 0.867 in test [10]. In [4], the z-score is 0.464 (inactive).
Turning to `O=C1c2ccccc2[C@@]2(Cc3ccccc3N(CCN3CCOCC3)C2=O)[C@H](c2ccc(CO)cc2)N1Cc1ccccc1`, the composite z-score was 0.878 in test [1]; -0.0074 in test [2]; 0.278 in test [3]; -0.667 in test [5]; -1.23 in [6]; -1.17 in test [7]. Moreover, the composite z-score in test [8] is -0.267; in [9] it was -0.391; in test [10] it was 0.819. Further, the z-score in [4] is -0.765 (inactive).
As to `Cc1ccc(S[C@]2(C(=O)NCC(C)C)CC(=O)N(Cc3cc(C(F)(F)F)cc(C(F)(F)F)c3)[C@@H]2c2ccc(CO)cc2I)cc1`, the composite z-score in test [1] is -0.313; in test [2], 0.75; in test [3], 1.39; in test [5], -0.755; in test [6], -1.16; in test [7], -1.78. The results for the composite z-score in [8], in test [9] and in [10] were -0.615, -2.14 and 0.923, respectively. Further, the z-score in test [4] is -0.0957 (inactive).
As to `CCCC#C[Si](O[C@H](CC)c1cn([C@H](CO)Cc2ccccc2)nn1)(C(C)C)C(C)C`, the composite z-score is 0.947 in test [1]; 0.111 in test [2]; -0.467 in test [3]; 0.955 in test [5]; 0.379 in test [6]; 0.371 in test [7]. The composite z-score in test [8] was 1.15; in test [9], 0.82; in test [10], -0.253. In [4], the z-score was -0.118 (inactive).
Regarding `COc1ccc(C(O)C2C=CC3C(=O)NC(=O)C3N2Nc2ccccn2)cc1` (stereo not given), the composite z-score in test [1] is 0.948; in [2], 0.422; in test [3] it was 0.267; in test [5] it was 0.257; in [6], -0.0877; in test [7], 0.686. In addition, the composite z-score worked out at 0.304 in [8], 0.645 in test [9] and 0.371 in [10]. Moreover, in [4], the z-score was 0.706 (inactive).
For the molecule `COC(=O)[C@@]1(Cc2ccc(F)cc2)[C@H]2c3cc(C(=O)N(C)C)n(Cc4ccc(S(C)(=O)=O)cc4)c3C[C@H]2CN1C(=O)c1ccccc1`, the composite z-score in [1] was determined as 0.46; in [2], 0.883; in test [3] it was 0.899; in [5], 1.35; in test [6], 0.0364; in [7], 0.603. Also, the composite z-score in [8] was 0.0567; in test [9], -0.0071; in test [10], 0.95. For the same molecule, the z-score in test [4] was 0.895 (inactive).
On to `COc1ccc(C(=O)Nc2ccc(CN3C(=O)[C@@]4(O[C@@H](CC(=O)N5CCC[C@H]5CO)[C@H]([Si](C)(C)c5ccc(OC)cc5)[C@H]4C)c4ccccc43)cc2)cc1`, for which the composite z-score in [1] is 1.4; in test [2], -0.143; in [3] it was -0.0233; in test [5], 1.38; in test [6], 1.29; in [7], 1.02. Further, the composite z-score is 1.44 in test [8], 1.14 in test [9] and 0.715 in [10]. Besides, the z-score in [4] is -0.681 (inactive).
As for `COC(=O)[C@@]1(Cc2ccccc2)[C@H]2c3cc(C(=O)N4CCCC4)n(Cc4nc5ccccc5[nH]4)c3C[C@H]2CN1C(=O)c1ccccc1`, the composite z-score in test [1] was 0.844; in test [2], 1.1; in [3], 1.36; in [5], 0.0471; in test [6] it was 1.19; in [7], -0.361. For the same molecule, the composite z-score in test [8] is 1.09; in [9], -0.137; in test [10], 0.831. For the same molecule, the z-score in [4] is -1.52 (inactive).
